Our source for the outcome and AC50 values is PubChem BioAssay (EPA / NIEHS).

Calls of active or inactive are those of the source. The calls were made as follows: active = hit-call score of the fitted dose curve at least 0.9, where 1 is the maximum; inactive = score below 0.9.

Common to all, as to conditions: mRNA level, 48 h; actives raise or lower the signal
Read-out in test [1]: Bcl-2 (BAD) gene, BAD (gene 572)
As to the kind of experiment: LTEA_HepaRG_BAD: Life Technologies and Expression Analysis (LTEA) Assay for Bcl-2 (BAD) gene using HepaRG (AID 2283469). The essentials:
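HepaRG, 48 h exposure, 8-pt half-log curve from 100 uM in 0.5% DMSO, duplicates. Readout: TaqMan qRT-PCR for BAD mRNA, housekeeping-normalised (ACTB/GAPDH/POLR2A); gain or loss fitted against DMSO baseline.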

Read-out in test [2]: Bcl-2 (BAX) gene, BAX (gene 581)
As to the kind of experiment: LTEA_HepaRG_BAX: Life Technologies and Expression Analysis (LTEA) Assay for Bcl-2 (BAX) gene using HepaRG (AID 2283470). The gist of the method: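 qRT-PCR read-out of BAX mRNA, normalized to three housekeeping genes, after 48 h chemical exposure of human HepaRG cells in serum-free induction medium; eight-point half-log series, top 100 uM, 0.5% DMSO vehicle; bidirectional fit versus DMSO.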

Read-out in test [3]: adenosine kinase (ADK) gene, ADK (gene 132)
As to the kind of experiment: LTEA_HepaRG_ADK: Life Technologies and Expression Analysis (LTEA) Assay for adenosine kinase (ADK) gene using HepaRG (AID 2283471). The essentials:
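ADK expression quantified by qRT-PCR, normalised to three housekeeping genes, after 48 h exposure of HepaRG cells to eight concentrations (top 100 uM, half-log steps, duplicate, 0.5% DMSO). Up- or down-regulation fitted relative to vehicle.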

Read-out in test [4]: Alpha-fetoprotein (AFP) gene, AFP (gene 174)
Nature of the test: LTEA_HepaRG_AFP: Life Technologies and Expression Analysis (LTEA) Assay for Alpha-fetoprotein (AFP) gene using HepaRG (AID 2283472). The essentials: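 qRT-PCR (Fluidigm TaqMan) readout of AFP transcript, normalized to three housekeeping genes, fitted bidirectionally against 0.5% DMSO baseline. HepaRG cells received chemicals for 48 h in serum-free induction medium, top concentration 100 uM, half-log steps.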

Read-out in test [5]: Apolipoprotein A-V (APOA5) gene, APOA5 (gene 116519)
Nature of the test: LTEA_HepaRG_APOA5: Life Technologies and Expression Analysis (LTEA) Assay for Apolipoprotein A-V (APOA5) gene using HepaRG (AID 2283474). The gist of the method: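 APOA5 transcript levels were quantified by qRT-PCR, normalized to three housekeeping genes, after 48 h chemical treatment of HepaRG cells (8 points, 100 uM maximum, half-log steps, 0.5% DMSO). Curves fitted in both directions against vehicle.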

Read-out in test [6]: Apoptosis regulator Bcl-2 (Homo sapiens) (UniProt P10415)
Nature of the test: LTEA_HepaRG_BCL2: Life Technologies and Expression Analysis (LTEA) Assay for Bcl-2 gene using HepaRG (AID 2283475). The essentials:
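qRT-PCR read-out (Fluidigm TaqMan) of BCL2 transcript, normalised to three housekeeping genes, after 48 h chemical exposure of HepaRG cells; 8-point half-log series, top 100 uM, 0.5% DMSO vehicle. Gain or loss of signal fitted relative to DMSO baseline.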

Read-out in test [7]: Bcl-2 (BID) gene, BID (gene 637)
Nature of the test: LTEA_HepaRG_BID: Life Technologies and Expression Analysis (LTEA) Assay for Bcl-2 (BID) gene using HepaRG (AID 2283476). The gist of the method: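 HepaRG, 48 h exposure, 8-pt half-log series, top 100 uM, 0.5% DMSO vehicle, duplicates. Readout: BID mRNA by TaqMan qRT-PCR; housekeeping-normalized; bidirectional curve fit vs DMSO baseline.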

Read-out in the next test: Caspase-3 (Homo sapiens) (UniProt P42574)
As to the kind of experiment: LTEA_HepaRG_CASP3: Life Technologies and Expression Analysis (LTEA) Assay for cysteine-aspartic acid protease (CASP3) using HepaRG (AID 2283477). The essentials:
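Expression of CASP3 was quantified by TaqMan qRT-PCR against three housekeeping genes (ACTB, GAPDH, POLR2A), bidirectionally versus 0.5% DMSO. HepaRG cultures received compounds in duplicate, top 100 uM with half-log steps, for 48 h in serum-free induction medium.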

Read-out in test [8]: Cytochrome P450 (CYP24A1), CYP24A1 (gene 1591)
As to the kind of experiment: LTEA_HepaRG_CYP24A1: Life Technologies and Expression Analysis (LTEA) Assay for Cytochrome P450 (CYP24A1) using HepaRG (AID 2283478). The essentials: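 mRNA of CYP24A1 quantified by TaqMan qRT-PCR (ACTB/GAPDH/POLR2A normalization) after 48 h chemical exposure of HepaRG cells, top concentration 100 uM, half-log steps, 0.5% DMSO vehicle, duplicates. Curves fitted bidirectionally against DMSO baseline.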

Read-out in test [9]: Cytochrome P450 (CYP1A2), CYP1A2 (gene 1544)
As to the kind of experiment: LTEA_HepaRG_CYP1A2: Life Technologies and Expression Analysis (LTEA) Assay for Cytochrome P450 (CYP1A2) using HepaRG (AID 2283479). The gist of the method:
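CYP1A2 transcript measured by TaqMan qRT-PCR against three housekeeping genes after 48-hour chemical exposure of HepaRG cells. Eight-point half-log series topping at 100 uM in 0.5% DMSO, duplicates; gain or loss fitted relative to vehicle.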

Read-out in test [10]: cysteine-aspartic acid protease (CASP8), CASP8 (gene 841)
As to the kind of experiment: LTEA_HepaRG_CASP8: Life Technologies and Expression Analysis (LTEA) Assay for cysteine-aspartic acid protease (CASP8) using HepaRG (AID 2283480). The gist of the method: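 qRT-PCR readout of CASP8 mRNA, normalized to three housekeeping genes, after 48 h chemical exposure of HepaRG cells; 8-point half-log series, top 100 uM, 0.5% DMSO vehicle. Bidirectional curve fitting against DMSO baseline.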

Read-out in test [11]: Cytochrome P450 (CYP2B6), CYP2B6 (gene 1555)
Nature of the test: LTEA_HepaRG_CYP2B6: Life Technologies and Expression Analysis (LTEA) Assay for Cytochrome P450 (CYP2B6) using HepaRG (AID 2283481). The gist of the method:
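CYP2B6 transcript level quantified by qRT-PCR against three housekeeping genes, fitted bidirectionally relative to DMSO. HepaRG cultures received chemicals for 48 h, 8-point half-log series from 100 uM in 0.5% DMSO, duplicate wells, serum-free induction medium.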

Read-out in test [12]: Cytochrome P450 2C19 (Homo sapiens) (UniProt P33261)
Nature of the test: LTEA_HepaRG_CYP2C19: Life Technologies and Expression Analysis (LTEA) Assay for CYP2C19 using HepaRG (AID 2283482). The gist of the method:
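CYP2C19 transcript levels by qRT-PCR, normalized to three housekeeping genes, in HepaRG cells after 48 h chemical exposure. Eight-point half-log series topping at 100 uM, 0.5% DMSO vehicle. Increases and decreases both fitted against DMSO.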

Read-out in another test: CYP2C8 (gene 1558)
Nature of the test: LTEA_HepaRG_CYP2C8: Life Technologies and Expression Analysis (LTEA) Assay for CYP2C8 using HepaRG (AID 2283483). The essentials: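 HepaRG (human liver line), 48 h chemical exposure, 8-pt half-log series from 100 uM, 0.5% DMSO vehicle. Readout: CYP2C8 transcript by qRT-PCR, housekeeping-normalized. Bidirectional fit vs DMSO baseline.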

Read-out in the next test: CYP2C9 (gene 1559)
Nature of the test: LTEA_HepaRG_CYP2C9: Life Technologies and Expression Analysis (LTEA) Assay for CYP2C9 using HepaRG (AID 2283484). The essentials: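 HepaRG, 48 h dosing, 8-pt half-log series, top 100 uM, 0.5% DMSO vehicle. Read-out: CYP2C9 transcript by TaqMan qRT-PCR, housekeeping-normalized (ACTB/GAPDH/POLR2A). Gain or loss fitted vs DMSO baseline.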

Read-out in another test: CYP2E1 (gene 1571)
Nature of the test: LTEA_HepaRG_CYP2E1: Life Technologies and Expression Analysis (LTEA) Assay for CYP2E1 using HepaRG (AID 2283485). The essentials:
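CYP2E1 transcript was measured by TaqMan qRT-PCR in human HepaRG cultures after 48 h chemical exposure (top 100 uM, half-log steps, 0.5% DMSO vehicle). Housekeeping-gene normalization; gain or loss fitted relative to DMSO baseline.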

Read-out in another test: CYP4A11 (gene 1579)
As to the kind of experiment: LTEA_HepaRG_CYP4A11: Life Technologies and Expression Analysis (LTEA) Assay for CYP4A11 using HepaRG (AID 2283486). The gist of the method:
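Readout is CYP4A11 transcript level by qRT-PCR, normalized to three housekeeping genes and fitted bidirectionally against 0.5% DMSO. Human HepaRG cells were treated 48 h, in duplicate, with an 8-point half-log series topping at 100 uM.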

Read-out in test [13]: Cytochrome P450 3A4 (Homo sapiens) (UniProt P08684)
Nature of the test: LTEA_HepaRG_CYP3A4: Life Technologies and Expression Analysis (LTEA) Assay for CYP3A4 using HepaRG (AID 2283487). The gist of the method: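 Differentiated HepaRG cells, plated 48 h, then dosed 48 h in serum-free induction medium with 0.5% DMSO, 8 half-log concentrations up to 100 uM, duplicate. CYP3A4 mRNA by qRT-PCR, normalized to ACTB/GAPDH/POLR2A; bidirectional fit versus DMSO.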

Read-out in test [14]: DNA damage-inducible transcript 3 (DDIT3), DDIT3 (gene 1649)
As to the kind of experiment: LTEA_HepaRG_DDIT3: Life Technologies and Expression Analysis (LTEA) Assay for DNA damage-inducible transcript 3 (DDIT3) using HepaRG (AID 2283488). The essentials:
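qRT-PCR readout (Fluidigm TaqMan), housekeeping-normalized to ACTB, GAPDH, POLR2A. HepaRG cells, 48 h exposure, 8-point half-log series from 100 uM in 0.5% DMSO, duplicates. Gain or loss of signal fitted against DMSO baseline.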

Chain of Apoptosis regulator Bcl-2 (Homo sapiens) (P10415 whole entry, looked up): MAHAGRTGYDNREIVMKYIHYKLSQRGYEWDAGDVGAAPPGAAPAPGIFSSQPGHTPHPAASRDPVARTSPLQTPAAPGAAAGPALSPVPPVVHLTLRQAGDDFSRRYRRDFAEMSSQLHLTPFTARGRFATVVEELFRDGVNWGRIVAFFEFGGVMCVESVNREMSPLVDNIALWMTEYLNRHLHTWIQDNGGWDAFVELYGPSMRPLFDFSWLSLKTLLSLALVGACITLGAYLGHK
Chain of Caspase-3 (Homo sapiens) (P42574 whole entry, looked up): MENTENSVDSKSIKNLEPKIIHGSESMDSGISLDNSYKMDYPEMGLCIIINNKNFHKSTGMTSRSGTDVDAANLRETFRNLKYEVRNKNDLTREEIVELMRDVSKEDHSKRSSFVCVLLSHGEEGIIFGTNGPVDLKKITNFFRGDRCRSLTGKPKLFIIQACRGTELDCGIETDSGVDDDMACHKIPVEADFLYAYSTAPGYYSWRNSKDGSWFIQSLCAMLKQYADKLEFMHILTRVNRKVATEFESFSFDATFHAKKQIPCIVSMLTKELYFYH
Chain of Cytochrome P450 2C19 (Homo sapiens) (P33261 whole entry, looked up): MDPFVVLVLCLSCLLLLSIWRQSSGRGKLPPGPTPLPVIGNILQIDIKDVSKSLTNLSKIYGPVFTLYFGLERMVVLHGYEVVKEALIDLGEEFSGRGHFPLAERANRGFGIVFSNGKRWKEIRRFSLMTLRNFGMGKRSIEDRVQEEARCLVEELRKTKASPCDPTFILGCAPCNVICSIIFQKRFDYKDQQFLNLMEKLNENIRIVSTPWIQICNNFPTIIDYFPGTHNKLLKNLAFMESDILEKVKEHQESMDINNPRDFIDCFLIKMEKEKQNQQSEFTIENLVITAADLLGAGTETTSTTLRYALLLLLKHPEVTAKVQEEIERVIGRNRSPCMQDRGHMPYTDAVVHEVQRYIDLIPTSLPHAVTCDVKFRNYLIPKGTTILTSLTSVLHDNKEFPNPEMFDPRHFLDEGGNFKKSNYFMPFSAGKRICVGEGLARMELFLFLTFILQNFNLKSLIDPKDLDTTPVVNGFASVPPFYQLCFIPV
Chain of Cytochrome P450 3A4 (Homo sapiens) (P08684 whole entry, looked up): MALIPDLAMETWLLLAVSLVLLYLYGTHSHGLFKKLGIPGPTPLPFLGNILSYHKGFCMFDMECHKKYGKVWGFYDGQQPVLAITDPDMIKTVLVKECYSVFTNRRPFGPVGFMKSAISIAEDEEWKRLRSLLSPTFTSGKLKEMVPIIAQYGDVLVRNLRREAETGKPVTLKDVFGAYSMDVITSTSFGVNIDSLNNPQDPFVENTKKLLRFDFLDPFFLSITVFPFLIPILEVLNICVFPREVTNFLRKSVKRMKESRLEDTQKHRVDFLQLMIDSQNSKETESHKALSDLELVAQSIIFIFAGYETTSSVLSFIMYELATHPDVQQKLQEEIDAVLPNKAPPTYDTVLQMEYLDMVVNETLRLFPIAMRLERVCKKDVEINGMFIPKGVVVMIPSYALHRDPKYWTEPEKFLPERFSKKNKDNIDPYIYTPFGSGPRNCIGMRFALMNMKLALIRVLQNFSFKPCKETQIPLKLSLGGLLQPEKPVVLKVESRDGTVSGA

As to `C[Si]1(C)O[Si](C)(C)O[Si](C)(C)O[Si](C)(C)O1`, the outcome in [1], in test [2], in test [3], in test [4], in [5] and in [6] was inactive. For the same molecule, the result (in test [7]; with Caspase-3 (Homo sapiens); in test [8]; in test [9]; in test [10]; in test [11]) was inactive. For the same molecule, the molecule was classed as inactive (in test [12]; with CYP2C8 (gene 1558); with CYP2C9 (gene 1559); with CYP2E1 (gene 1571); with CYP4A11 (gene 1579); in test [13]). Also, the outcome in [14] was inactive.

What is called AC50 is the midpoint of the concentration-response curve, whichever way the signal moves. Consider `O=C(OCCCCCOC(=O)c1ccccc1)c1ccccc1`, for which the AC50 in test [1] was 1.95 µM (active); in test [2], 1.78 µM (active); in [3], 1.57 µM (active); in [4] it was 0.77 µM (active); in [5], 3.02 µM (active); in [6], 1.67 µM (active). Further, the AC50 in test [7] was 2.7 µM (active); with Caspase-3 (Homo sapiens), 0.627 µM (active); in [9] it was 1.58 µM (active); in test [10], 0.942 µM (active); in [11], 0.969 µM (active); in [12], 2.44 µM (active). For the same molecule, the results for the AC50 (in the test with CYP2C8 (gene 1558); in the test with CYP4A11 (gene 1579); in [14]) were 0.726 µM (active), 1.94 µM (active) and 1.38 µM (active), respectively. Moreover, the result (in test [8]; with CYP2E1 (gene 1571); in test [13]) was inactive.

With `CC1(C)NC(=O)NC1=O`, the result in test [1], in test [2], in test [3], in test [4], in [5] and in test [6] was inactive. Moreover, the call (in test [7]; with Caspase-3 (Homo sapiens); in test [8]; in test [9]; in test [10]; in [11]) was inactive. Besides, the call (in test [12]; with CYP2C8 (gene 1558); in the test with CYP2E1 (gene 1571); with CYP4A11 (gene 1579); in test [13]; in [14]) was inactive.
